The supplement of paper PMC6555819

The sequences below were run on VDR:RXRa (NR concentration 270 nM, RXRa partner concentration 90 nM) (assay: PBM binding z-score (relative to random genomic background probes); higher = stronger binding; sequences stand for … in GC…GCGATTGACAGCGTAGAATGAAGG).
Experimental: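 Protein-binding microarray (Agilent 4x180K custom design, double-stranded 60-nt probes: 5' GC cap, 34-nt variable region, 24-nt constant primer region; full probe sequence given). Purified or IVT nuclear receptor:RXRα heterodimers (3:1 NR:RXRα, mostly 270:90 nM) or homodimers were incubated for 1 h in PBS with 2% milk and no ligand, then detected with Alexa488 antibodies. Fluorescence from o1-orientation probes (~5 replicates averaged) was converted to z-scores against 500 random hg19 background probes. Variable regions are seed direct-repeat (DR0–DR5) sites, all their single-nucleotide variants and half-site ablations.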

| Sequence | PBM binding z-score |
| --- | --- |
| CTACCAAGGTGAACAAGGACGTTGATTACTATTC | 3.82 |
| TATACAGGGTCAAAGGCCAGAGGACGAATGTCGA | 4.73 |
| CGTCCAAGGTCATAGGAGGGCAGTGAAGACAGAT | 5.36 |
| CCAGACAGGTGAGAAGGTAACGCAGCCTCGATTA | -0.101 |
| CCTAGCTGGCCAGGGTCACTCAAGCATTTCGCTT | 2.36 |
| ACAGACAGGTGATGAACGTAACTCAGGCTATCAT | -0.0512 |
| ATATCTAGGTTAGCTGGGGTCATTCAGACTAGGC | 6.03 |
| ATCTCTAGGTAAGACTCAGTTCAGCGAAGAACGC | 0.97 |
| GCTGCTAGGTCAACTGATGGTCAGCTACAGCTCG | 1.51 |
| TCAGACAGGTGAAGGAAACTCAGGTACGCAGTCG | 0.447 |
| CCATACGGGTCACTGACAGGTTATAGCATTTGGA | 3.74 |
| TCTGCTAGGTCAGTTGGTCAGCGAACGAGCTGCC | 0.114 |
| TCTTGTCGATCAAGCAGGTTAAGAAAGCCTGAGT | 0.107 |
| ACTAGCAGGCCAAGGGTCACGCAAGATTAGTCCG | 3.76 |
| AATACAGGGTCACTAGGCCTGAGTAGGTACGAAT | 3.84 |
| CCGACTGGGGCAGAAAGGGTACCATACCATCCGG | -0.384 |
| TAGCCTAGGTCGGATCGGGCCAGTATACGCTATA | -0.475 |
| AGTCGAAGTTCACTAGGTAACGTAAGATTCAGCT | 2.44 |
| TTACCAAGGAGAAAGGTCGTTGATGCACGCCTTG | 1.49 |
| ATCTCTACGTAACCAAGTTCAGTGAATGCCGAAC | 1.17 |

| Sequence | PBM binding z-score |
| --- | --- |
| ATCGAAAGGTCGAGGTGAGTGTAGAGAAAGGGAA | 3.21 |
| ATACCATGGTGATCGTGAGGTCGTTGATACTAAC | 2.03 |
| GCTTGTAGATCAAGGTTAAGGAAGACTAAGCTAA | 0.00298 |
| ATCTCGAGGTAACAAGTTCAGTGAAAGAGAGGAC | 2.63 |
| TTACCAGGGTGAAAGGTCGTTGATGCACGCCTTG | 3.28 |
| CGAACGAGGGCAGGAGTTGATAGCAAATGCCGAT | -0.167 |
| TCTAGCAGGCCAGAGGGTCACTAAAGAGGTACGG | 1.24 |
| AGAATGAGATTATACGTAGATCAGGGAAGAAAGT | -0.367 |
| TAGCCTCGGTCATGGGCCAGTATACCACGCGAAC | -0.162 |
| ATCTCGAGGTAAAAGTTCAGTGAATCCCGAGGAT | 1.7 |
| CCTACTGGGCGATCAGGTCATTGATATCAACGTT | 1.67 |
| CCTTACGGGTCACTCCAGGTTTTAGCATCGGAGT | 3.47 |
| TAGCCTGGGTCATGCGGGCCAGTATAGTGTCGGC | 3.07 |
| TCTTGTAGATCAAAGGTTGAGAAAGCCGAAGCCT | 0.408 |
| ACTTACGGGTCAACGAGGTAATAGCACGCGTATA | 6.51 |
| CCTGCTAGGTCAATGGTCAACTAAAGCAGCTCGC | 1.25 |
| CCGACTGGGGCAAAGGTTACCAAACTCAGTACGA | 1.91 |
| CGTCCAATGTCAAAGGTCAGTGAAGAGATGACGG | 3.72 |
| TAGCCTAGGTTATTCAGGGGCCAGTATAGAAAGC | 0.101 |
| GCTCCTAGGTCAGGTTGGTCAGCTAACGGGTACG | 0.913 |
